Assay results: PubChem BioAssay (NCATS)
Where “and” joins values, the source holds several entries; their conditions need not be identical. Identical values can stand only once. A number with no mark means an inactive call. Results filed as inconclusive are left out. Where a call stands in place of a potency, no number is given. Calls of active or inactive are those of the source. Calls come from the whole dose curve; as a rule, active = well fitted curve in the direction sought with a large enough effect; inconclusive = small, poorly fitted or top-dose-only effect, or another doubt; inactive = no such curve, though single readings can be large; an effect the other way counts as inactive or inconclusive.

Legend:
[1] = qHTS Assay for Identifying Gametocytocidal Compounds (AID 743244); note: potency is the fitted concentration of half-maximal effect;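 for max response: actives lower the fluorescent signal which means gametocytes are killed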; settings: P. falciparum 3D7 stage III-V gametocytes, alamarBlue, 72 h; max response: stronger effect = lower value
Method in brief: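 3D7 gametocytes, stages III–V, 20,000/well; cpd 72 h, 37 °C/5% CO2; + alamarBlue 24 h; fluor. Ex 525/Em 598.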

[2] = qHTS for compounds that reverse cellular toxicity of Amyloid beta (A-beta) peptide in yeast: LOPAC Validation Assay (AID 720559)
Method in brief: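 Activity is expressed relative to DMSO and an equimolar ferric chloride/clioquinol mix. Compounds were pinned into medium with A-beta-expressing yeast, grown 48 hr at 30 C, then read by absorbance at 600 nm.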

[3] = qHTS for Activators of Parkin Expression: LOPAC Validation Assay (NLuc Reporter) (AID 720572)
Method in brief: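 Parkin promoter-driven FLuc/NLuc neuronal reporter cells; 24 h plating, 7-pt dose response, 24 h at 37 C/5% CO2; FLuc then NanoLuc reagent, 10 min each, luminescence; DMSO/positive control normalized.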

[4] = qHTS for Activators of Parkin Expression: LOPAC Validation Assay (FLuc Reporter) (AID 720573)
Method in brief: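 A neuronal cell line harbouring FLuc and NLuc reporters behind the Parkin promoter was exposed to compounds for 24 h. Firefly luciferase signal, measured after 10 min with detection reagent, was scaled to DMSO and positive-control wells.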

[5] = molecular target: T1, Hexokinase-4 (Homo sapiens) + Glucokinase regulatory protein (Homo sapiens) (UniProt P35557+Q14397); assay: qHTS assay for inhibitors of recombinant human GCK-GKRP interaction: Diaphorase-coupled assay (AID 743205)
Method in brief: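 Inhibitors of the GCK–GKRP complex relieve GKRP suppression of GCK, detected through a G6PDH–diaphorase cascade reducing resazurin. Human GST-GCK and FLAG-GKRP are used at 10 nM with 5 mM glucose and 0.4 mM ATP.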

[6] = molecular target: T1, Hexokinase-4 (Homo sapiens) + Glucokinase regulatory protein (Homo sapiens); assay: qHTS assay for inhibitors of recombinant human GCK-GKRP interaction: ADP-Glo assay (AID 743206)
Method in brief: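 GST-GCK and FLAG-GKRP (15 nM each in the dispensed mix, with 2 uM S6P) react with 0.4 mM ATP and 5 mM glucose (final) in Hepes pH 7.6 for 60 min at room temperature. ADP is measured by ADP-Glo luminescence.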

[7] = molecular target: T1, Hexokinase-4 (Homo sapiens) + Glucokinase regulatory protein (Homo sapiens); assay: qHTS assay for inhibitors of recombinant human GCK-GKRP interaction: HTRF assay (AID 743207)
Method in brief: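 Steps: dispense GCK–GKRP complex (5 nM each, GST- and FLAG-tagged) with 2 uM S6P; pin in compounds; add XL665/Eu-cryptate-labelled antibodies; incubate 60 min at room temperature; read time-resolved FRET at 665 and 615 nm.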

[8] = molecular target: Arylsulfatase A (Homo sapiens) (UniProt P15289); assay: qHTS screen for enhancers of Arylsulfatase A (ASA1): LOPAC Validation Assay (AID 720538); note: potency is the fitted concentration of half-maximal effect
Method in brief: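 First, ASA-I179S fibroblasts from an MLD patient adhered for 6 hrs. Next, compounds were added for 48h. Then pNCS substrate (0.5mM final) with lysis buffer reacted 14h at room temperature before NaOH stop and fluorescence measurement.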

T1 sequence (P35557 whole entry, looked up): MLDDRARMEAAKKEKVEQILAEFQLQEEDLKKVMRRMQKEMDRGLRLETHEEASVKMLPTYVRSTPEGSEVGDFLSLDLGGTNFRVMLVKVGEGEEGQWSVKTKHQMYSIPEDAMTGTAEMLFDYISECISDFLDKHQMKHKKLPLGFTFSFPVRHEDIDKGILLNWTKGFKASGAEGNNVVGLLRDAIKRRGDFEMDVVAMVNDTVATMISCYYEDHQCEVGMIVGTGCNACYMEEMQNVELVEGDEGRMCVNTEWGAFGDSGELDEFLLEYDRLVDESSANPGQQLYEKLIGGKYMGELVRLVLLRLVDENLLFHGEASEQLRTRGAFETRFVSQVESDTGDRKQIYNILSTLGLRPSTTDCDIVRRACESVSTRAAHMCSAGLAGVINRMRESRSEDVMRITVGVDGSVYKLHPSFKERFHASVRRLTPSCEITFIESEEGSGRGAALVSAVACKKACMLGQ
T1 sequence (Q14397 whole entry, looked up): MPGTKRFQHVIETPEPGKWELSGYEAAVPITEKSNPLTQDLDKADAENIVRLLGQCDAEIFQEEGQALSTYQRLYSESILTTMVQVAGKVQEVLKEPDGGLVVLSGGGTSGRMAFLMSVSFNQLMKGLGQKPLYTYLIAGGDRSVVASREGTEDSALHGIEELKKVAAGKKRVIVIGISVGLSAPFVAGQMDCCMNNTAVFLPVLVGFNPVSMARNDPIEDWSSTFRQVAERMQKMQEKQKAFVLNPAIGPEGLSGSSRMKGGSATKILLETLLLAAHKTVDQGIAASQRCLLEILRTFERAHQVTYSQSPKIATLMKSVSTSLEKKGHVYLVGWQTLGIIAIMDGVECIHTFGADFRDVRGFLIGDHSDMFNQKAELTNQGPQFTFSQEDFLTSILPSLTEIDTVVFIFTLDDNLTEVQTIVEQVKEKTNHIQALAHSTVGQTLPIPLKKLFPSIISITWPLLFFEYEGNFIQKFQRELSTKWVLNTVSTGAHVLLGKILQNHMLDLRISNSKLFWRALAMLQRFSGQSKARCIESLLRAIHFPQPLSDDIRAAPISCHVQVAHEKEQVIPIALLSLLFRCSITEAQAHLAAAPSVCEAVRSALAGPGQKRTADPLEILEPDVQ
Chain of Arylsulfatase A (Homo sapiens) (P15289 whole entry, looked up): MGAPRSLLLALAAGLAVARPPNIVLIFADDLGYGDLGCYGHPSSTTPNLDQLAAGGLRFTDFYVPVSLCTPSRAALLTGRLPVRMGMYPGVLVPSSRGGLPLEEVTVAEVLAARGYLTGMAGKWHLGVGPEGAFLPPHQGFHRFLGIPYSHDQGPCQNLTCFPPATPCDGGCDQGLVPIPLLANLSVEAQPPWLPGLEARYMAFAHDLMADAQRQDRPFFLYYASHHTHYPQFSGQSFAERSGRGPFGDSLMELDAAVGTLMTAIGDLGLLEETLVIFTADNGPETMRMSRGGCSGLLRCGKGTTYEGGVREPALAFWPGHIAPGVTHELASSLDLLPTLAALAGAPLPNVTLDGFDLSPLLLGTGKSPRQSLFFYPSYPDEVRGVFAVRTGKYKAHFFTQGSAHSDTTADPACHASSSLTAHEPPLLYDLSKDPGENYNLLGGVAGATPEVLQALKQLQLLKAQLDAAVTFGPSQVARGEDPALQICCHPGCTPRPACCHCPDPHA

Cn1sc(Cl)cc1=O
max response [1]: 0.945%

N=C(N)c1ccc(CS(=O)(=O)F)cc1
outcome [2]: inactive
Potency [3]: inactive
outcome [4]: inactive
Potency [5]: inactive
outcome [6]: inactive
outcome [7]: inactive
max response [1]: 2.02%

C[C@@H]1O[C@@H](O[C@H]2C[C@@H](O)[C@]3(CO)[C@@H]4C(CC[C@]3(O)C2)[C@@]2(O)CC[C@H]([C@@H]3COC(=O)C3)[C@@]2(C)C[C@H]4O)[C@H](O)[C@H](O)[C@H]1O (stereo partly specified)
outcome [2]: inactive
Potency [3]: inactive
outcome [4]: inactive
Potency [5]: inactive
outcome [6]: inactive
outcome [7]: inactive
max response [1]: 22.5%

CC(=O)NBr
outcome [2]: inactive
Potency [3]: inactive
outcome [4]: inactive
Potency [5]: inactive
outcome [6]: inactive
outcome [7]: inactive
max response [1]: 10.7%

CCNC(=O)[C@H]1O[C@@H](n2cnc3c(N)ncnc32)[C@H](O)[C@@H]1O
outcome [2]: inactive
Potency [3]: inactive
outcome [4]: inactive
Potency [5]: inactive
outcome [6]: inactive
outcome [7]: inactive
max response [1]: -1.58%

CN1CCc2cc(O)cc3c2[C@H]1Cc1ccc(O)c(O)c1-3
outcome [2]: inactive
Potency [3]: inactive
outcome [4]: inactive
Potency [5]: inactive
outcome [6]: inactive
outcome [7]: inactive
max response [1]: 32.9%

CCCN1CCc2cc(O)cc3c2[C@H]1Cc1ccc(O)c(O)c1-3
outcome [2]: inactive
Potency [3]: inactive
outcome [4]: inactive
Potency [5]: inactive
outcome [6]: inactive
outcome [7]: inactive
Potency [1]: 2.51 µM (active)

Oc1ccc2c3c1O[C@H]1c4[nH]c5ccccc5c4C[C@@]4(O)C(C2)N(CC2CC2)CCC314 (stereo partly specified)
Potency [5]: inactive
outcome [7]: inactive

CCCCCCC(C)(C)c1ccc([C@@H]2C[C@H](O)CC[C@H]2CCCO)c(O)c1
outcome [2]: inactive
Potency [3]: inactive
outcome [4]: inactive
Potency [5]: inactive
outcome [6]: inactive
outcome [7]: inactive

COc1ccc(OC)c(C(O)C(C)N)c1 (stereo unspecified)
outcome [2]: inactive
Potency [3]: inactive
outcome [4]: inactive
Potency [5]: inactive
outcome [6]: inactive
outcome [7]: inactive
max response [1]: 11.7%

NC(=O)c1cc(N2CC2)c([N+](=O)[O-])cc1[N+](=O)[O-]
outcome [2]: inactive
Potency [3]: inactive
outcome [4]: inactive
Potency [5]: inactive
outcome [6]: inactive
outcome [7]: inactive
max response [1]: 5.78%

CC(N)c1cccc(Cl)c1Cl (stereo unspecified)
outcome [2]: inactive
Potency [3]: inactive
outcome [4]: inactive
Potency [5]: inactive
outcome [6]: inactive
outcome [7]: inactive

C[C@]12Cc3cn4c(nc3C=C1CCC1C2CC[C@@]2(C)[C@H]1CC[C@@]2(O)C#N)nc1ccccc14 (stereo partly specified)
Potency [8]: inactive
outcome [2]: inactive
outcome [4]: inactive
Potency [5]: inactive
outcome [6]: inactive
outcome [7]: inactive

Clc1ccc(N2CC3CCC(C2)N3)nn1
outcome [2]: inactive
Potency [3]: inactive
outcome [4]: inactive
Potency [5]: inactive
outcome [6]: inactive
outcome [7]: inactive
max response [1]: 23.5%

N[C@@H](Cn1oc(=O)[nH]c1=O)C(=O)O
outcome [2]: inactive
Potency [3]: inactive
outcome [4]: inactive
Potency [5]: inactive
outcome [6]: inactive
outcome [7]: inactive
max response [1]: 11.5%

CC12NC(Cc3ccccc31)c1ccccc12 (stereo unspecified)
Potency [8]: inactive
Potency [5]: inactive
outcome [6]: inactive
outcome [7]: inactive
max response [1]: 3.88%

NC(Cc1cc(O)c(O)cc1O)C(=O)O (stereo unspecified)
Potency [8]: 16.9 µM (active)
outcome [2]: inactive
Potency [3]: inactive
outcome [4]: inactive
Potency [5]: inactive
outcome [6]: inactive
max response [1]: 2.05%

CN(N=O)c1ccc(O)c(O)c1
Potency [8]: 3.01 µM (active)
outcome [2]: inactive
Potency [3]: inactive
outcome [4]: inactive
Potency [5]: inactive
Potency [1]: 1 µM (active)

COC(=O)[C@@H]1[C@H]2CC[C@@H](C[C@H]1OC(=O)c1ccccc1)N2C
max response [1]: 5.25%

CC(C)CC(NP(=O)(O)O[C@@H]1O[C@@H](C)[C@H](O)[C@@H](O)[C@H]1O)C(=O)NC(Cc1c[nH]c2ccccc12)C(=O)O (stereo partly specified)
outcome [7]: inactive

N#CCCN
outcome [2]: inactive
Potency [3]: inactive
outcome [4]: inactive
Potency [5]: inactive
outcome [6]: inactive
outcome [7]: inactive
max response [1]: 15.8%

CC(N)Cc1c[nH]c2ccc(O)cc12 (stereo unspecified)
Potency [8]: 9.53 µM (active)
outcome [2]: inactive
Potency [3]: inactive
outcome [4]: inactive
Potency [5]: inactive
outcome [6]: inactive
outcome [7]: inactive
max response [1]: 20.7%

CCCN(CCC)CCc1ccc(O)c(O)c1
outcome [2]: inactive
Potency [3]: inactive
outcome [4]: inactive
Potency [5]: inactive
outcome [6]: inactive
outcome [7]: inactive
max response [1]: 12.9%

O=[N+]([O-])/C=C/c1ccc2c(c1)OCO2
outcome [2]: inactive
Potency [3]: inactive
outcome [4]: inactive
Potency [5]: inactive
outcome [6]: inactive
outcome [7]: inactive
Potency [1]: 1.58 µM (active)

C[N+](C)(C)CCOC(=O)CBr
outcome [2]: inactive
Potency [3]: inactive
outcome [4]: inactive
Potency [5]: inactive
outcome [6]: inactive
outcome [7]: inactive
max response [1]: 20.4%

Cc1cc([C@@H]2CCCN2C)on1
outcome [2]: inactive
Potency [3]: inactive
outcome [4]: inactive
Potency [5]: inactive
outcome [6]: inactive
outcome [7]: inactive

O=[N+]([O-])c1ccc2nc(N3CCNCC3)ccc2c1
outcome [2]: inactive
Potency [3]: inactive
outcome [4]: inactive
Potency [5]: inactive
outcome [6]: inactive
outcome [7]: inactive

NCC(O)c1cc(O)c(O)cc1F (stereo unspecified)
outcome [2]: inactive
Potency [3]: inactive
outcome [4]: inactive
Potency [5]: inactive
outcome [6]: inactive
outcome [7]: inactive
max response [1]: 20.1%

[H+].[H+].[Hg+2].[O-]B([O-])[O-].[c-]1ccccc1
Potency [1]: 3.55 µM (active)

CNC1(c2ccccc2Cl)CCCCC1=O (stereo unspecified)
max response [1]: 16% and -7.76%

Cc1cccc(C(C)c2cnc[nH]2)c1C (stereo unspecified)
max response [1]: 17.3%

c1csc(C2(N3CCCCC3)CCCCC2)c1
max response [1]: -3.82%

OC(c1ccccc1)(c1ccccc1)C1CN2CCC1CC2 (stereo unspecified)
max response [1]: -14.7%

CCNC(C)Cc1cccc(C(F)(F)F)c1 (stereo unspecified)
max response [1]: 22.8%

COc1ccc2c3c1O[C@H]1[C@@H](O)C=C[C@H]4[C@@H](C2)NCC[C@@]341
max response [1]: -9%

C[C@]12CC[C@H]3[C@@H](CCC4=C(O)C(=O)CC[C@@H]43)[C@@H]1CC[C@@H]2OC(=O)CCC1CCCC1
max response [1]: -3.51%

C[N+]1(C)CCCCC1COC(=O)C(O)(c1ccccc1)c1ccccc1 (stereo unspecified)
max response [1]: -10.4%

C[C@H]1CC[C@]2(NC1)O[C@H]1C[C@H]3[C@@H]4CC[C@H]5C[C@@H](O)CC[C@]5(C)[C@H]4CC[C@]3(C)[C@H]1[C@@H]2C
max response [1]: 2.92%

Oc1ccc2c3c1O[C@H]1[C@@H](O)CC[C@@]4(O)[C@@H](C2)N(CC2CCC2)CC[C@]314
max response [1]: 2.47%

CC(=O)[C@H]1CC[C@H]2[C@@H]3CC[C@@H]4C[C@H](O)CC[C@]4(C)[C@H]3CC[C@]12C
max response [1]: -3.94%

C#CC(C)(O)CC (stereo unspecified)
max response [1]: 4.2%

CCC(N)Cc1c[nH]c2ccccc12 (stereo unspecified)
max response [1]: 2.35% and -8.43%

CC1(C)S[C@@H]2[C@H](N)C(=O)N2[C@H]1C(=O)O
max response [1]: -4.29%

CC1CCC(C(C)C)C(OC(=O)c2ccccc2N)C1 (stereo unspecified)
max response [1]: 9.28%

CN1c2ccccc2C(NCCCCCCC(=O)O)c2ccc(Cl)cc2S1(=O)=O (stereo unspecified)
max response [1]: -8.42%

CCNCC(O)c1cccc(O)c1 (stereo unspecified)
max response [1]: -3.84%

NCC(O)c1cccc(O)c1 (stereo unspecified)
max response [1]: 13.2%

C=CCC1(C(C)CCC)C(=O)N=C(S)NC1=O (stereo unspecified)
max response [1]: -3.05%

CNc1ccc(C(=O)CC(O)CCC(C)C2OC(=O)CC(O)CC(=O)CC(O)CC(O)CC(O)CC(O)CC3(O)CC(O)C(C(=O)OC)C(CC(O[C@@H]4O[C@H](C)[C@@H](O)[C@H](N)[C@@H]4O)/C=C/C=C/C=C/C=C/C=C/C=C/C=C/C2C)O3)cc1 (stereo partly specified)
max response [1]: 22.8%

CCC1(c2ccccc2)C(=O)NC(=O)N(C(=O)c2ccccc2)C1=O (stereo unspecified)
max response [1]: -4.65%

CC[N+](C)(CC)CCOC(=O)C(O)(c1ccccc1)c1ccccc1
max response [1]: 11.5%

S=C(S)N1CCNCC1
max response [1]: -5.89%

CC(=O)OC1CN2CCC1CC2 (stereo unspecified)
max response [1]: -0.102%

CC(=O)O[C@H]1CC[C@@]2(C)C(=CC[C@@H]3[C@@H]2CC[C@]2(C)C(=O)CC[C@@H]32)C1
max response [1]: 5.11%

CN1C2CCC1CC(OC(c1ccccc1)c1ccc(Cl)cc1)C2 (stereo unspecified)
Potency [1]: 17.8 µM (active)

COC1=CC=C2[C@H]3Cc4ccc(OC)c5c4[C@@]2(CCN3C)[C@H]1O5
max response [1]: 13.9%

Cc1cc(C)cc(C(=O)OC2C[C@H]3CC[C@@H](C2)N3C)c1 (stereo partly specified)
max response [1]: 23%

CCC(C)(S(=O)(=O)CC)S(=O)(=O)CC
max response [1]: 7.4%

Clc1ccc(Cl)cc1
max response [1]: -1.73%

O=C1CCCCC1CN1CCCCC1 (stereo unspecified)
max response [1]: -0.825%

CCC(=O)O[C@@](Cc1ccccc1)(c1ccccc1)[C@@H](C)CN(C)C
max response [1]: 5.87%

Cc1ccccc1-n1c(C)nc2ccccc2c1=O
max response [1]: 5.64% and -12.4%

CC[C@H]1[C@@H]2C[C@H]3[C@@H]4N(C)c5ccccc5[C@]45C[C@@H](C2[C@H]5O)N3[C@@H]1O (stereo partly specified)
max response [1]: 7.56%
